# PLC-gamma1 inh: blocks human PLC-gamma1 enzyme activity; P19174; 370,000 compounds, 0.84% hits; purified PLC-gamma1, fluorogenic substrate, fluorescence; inhibition, % at 12.2 µM; AID 720700
# ADAM10 inh: inhibits human ADAM10 | 370,000 compounds, 0.62% hits | recombinant ADAM10, EDANS/DABCYL FRET peptide cleavage, 3 h | inhibition, % at 7 µM | AID 720582;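 active = inhibition above a per-campaign cutoff equal to the mean of compounds falling between control-based bounds plus 3 SD, cut at about 20% in these data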;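 note: 0% = DMSO wells while the 100% control is not disclosed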
# Target sequence (O14672 214-748 limits assumed): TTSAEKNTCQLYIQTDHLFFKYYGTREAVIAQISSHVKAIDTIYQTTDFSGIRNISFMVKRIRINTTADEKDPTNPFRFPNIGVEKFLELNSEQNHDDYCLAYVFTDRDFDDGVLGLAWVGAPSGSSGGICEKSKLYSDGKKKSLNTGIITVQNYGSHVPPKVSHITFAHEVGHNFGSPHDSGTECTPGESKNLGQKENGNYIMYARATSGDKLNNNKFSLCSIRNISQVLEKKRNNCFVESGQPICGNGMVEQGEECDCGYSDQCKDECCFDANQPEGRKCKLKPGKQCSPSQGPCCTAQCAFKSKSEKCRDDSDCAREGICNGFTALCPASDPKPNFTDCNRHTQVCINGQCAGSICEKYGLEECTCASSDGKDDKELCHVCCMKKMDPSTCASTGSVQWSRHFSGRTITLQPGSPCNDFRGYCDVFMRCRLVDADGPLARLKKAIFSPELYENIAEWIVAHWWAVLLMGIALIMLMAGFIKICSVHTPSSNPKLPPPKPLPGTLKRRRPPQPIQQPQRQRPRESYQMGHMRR
# Rce1 inhib: blocks yeast Ras-converting enzyme. 290,000 compounds, 0.27% hits. yeast membranes, quenched prenylated peptide cleavage fluorescence. calls only. AID 2563. Q03530;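 active = fall in fluorescence gain of 50% or more versus controls, with final raw signal at or below 3038400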;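 note: plate controls were neutral control wells for no effect and wells lacking membranes for full effect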
# PLC-beta3 inh: PLC-beta3 (human) inhibition, primary screen. Q01970. Purified PLC-beta3, fluorogenic substrate, fluorescence. inhibition, % at 12.2 µM. 370,000 compounds, 0.18% hits. AID 720704; in the data active = inhibition above about 11%;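 note: 0% = median of compound wells on plate and 100% = full blocker control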
# ADAM17 inh: ADAM17 inhibition, QFRET primary screen; inhibition, % at 6.95 µM; AID 720648; recombinant ADAM17, EDANS/DABCYL FRET peptide cleavage; 370,000 compounds, 0.83% hits; P78536;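 active = inhibition above the mean of compounds lying between control limits plus 3 SD, set per campaign, cut at about 8.5% in these data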;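 note: 0% = DMSO-only wells as the low control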
# PLCg1 ctr: PLC-gamma1 inhibition, counter-screen for PLC-beta3 hits; shares compounds with PLC-gamma1 inh; purified PLC-gamma1, fluorogenic substrate, fluorescence; inhibition, % at 12.3 µM; 3,300 compounds, 3.1% hits; AID 743258
# PLCb3 confirm: confirmation of human PLC-beta3 inhibitors; 3,300 compounds, 1% hits; shares compounds with PLC-gamma1 inh; purified PLC-beta3, fluorogenic substrate fluorescence; inhibition, % at 12.3 µM; AID 743261; in the data active = inhibition above about 11%
# The depositor's hits bear a star; i = inactive; · = no result given. The list is not random: actives were taken first. Their share in the collection is about 2.1%. Cut-off read from the data, not from the text of the source, unless noted: active = inhibition above about 9.5%; inactive = the rest.
SMILES,PLC-gamma1 inh,ADAM10 inh,Rce1 inhib,PLC-beta3 inh,ADAM17 inh,PLCg1 ctr,PLCb3 confirm
COc1ccc(S(=O)(=O)N2CCOCC2)cc1C(=O)Nc1cccc(C(=O)NC2CC2)c1,0,-11,·,-2,-1,·,·
COc1cc(-c2ccc3oc(-c4ccsc4)cc(=O)c3c2)cc(OC)c1OC,-25,4,·,-43,7,·,·
O=C(O)c1ccccc1C(=O)NCc1cccnc1,5,5,i,14*,7,-5,3
O=[N+]([O-])c1cccnc1SCc1ccccc1,15*,4,i,0,6,2,0
CCN(CC)S(=O)(=O)c1ccc(/C=C/C(=O)Nc2ccccc2N2CCOCC2)cc1,9.6*,12,i,-2,6,4,-7
O=C(NCc1cccnc1)c1ccc(NC(=O)c2ccc([N+](=O)[O-])cc2)cc1,13*,3,i,-1,-2,-2,-1
Clc1ccc(COc2cccc(CNCc3ccncc3)c2)cc1,3,0,i,-6,-5,·,·
CCN(CC)C(=O)C[n+]1cccc(C(N)=O)c1,9.6*,8,i,10,2,-3,-1
COCCNC(=S)N1CCN(Cc2ccc3c(c2)OCO3)CC1,-1,-6,i,2,-1,·,·
CN(Cc1cccc(Cl)c1Cl)C(=O)CCNC(=O)c1ccco1,12*,0,·,7,3,1,0
Cc1ccc(C(=O)Nc2ccccc2C(=O)N2CCCCCC2)cc1,10*,-1,i,8,-1,-8,-6
CC[C@H]1OC(=O)[C@H](C)[C@@H](O[C@H]2C[C@@](C)(OC)[C@@H](O)[C@H](C)O2)[C@H](C)[C@@H](O[C@@H]2O[C@H](C)C[C@H](N(C)C)[C@H]2O)[C@](C)(O)C[C@@H](C)CN(C)[C@H](C)[C@@H](O)[C@]1(C)O,0,3,i,3,-2,·,·
O=C(NC1CCCCN(Cc2cccc(C(F)(F)F)c2)C1=O)c1ccc(F)cc1 (stereo unspecified),0,-1,·,-3,0,·,·
CCN(CC)S(=O)(=O)c1cccc(C(=O)N[C@H](C(=O)Nc2nc3ccc(F)cc3s2)C(C)C)c1,-1,0,i,-5,-1,·,·
COc1ccc(OC)c(NC(=O)COc2coc(CN3CCCc4ccccc43)cc2=O)c1,17*,-5,i,-6,-1,-8,-5
O=C(CSc1ccccc1)N(c1ccc(Br)cc1)c1nccs1,14*,19,i,6,8,-1,-1
O=C(O)c1cc2c(cc1Cl)N1CCCCCC1=NS2(=O)=O,19*,2,i,0,2,-6,-1
COc1cc(/C=N/NC(=O)c2cccnc2)ccc1OCC(=O)Nc1c(C)cc(C)cc1C,10*,2,i,9,-1,-50,-50
CC(C)CC1C(=O)N(Cc2cn(CCC3OCCCO3)nn2)CCS(=O)(=O)N1Cc1ccc(-c2ccc(Cl)cc2)cc1 (stereo unspecified),0,-17,·,3,2,·,·
O=C(Cc1ccccc1)Nc1cccc(NC(=O)c2cccs2)c1,11*,12,i,4,8,-4,-1
Cc1cccc(NC(=S)N(Cc2cccc(Br)c2)CC2CCC(C(=O)O)CC2)c1 (stereo unspecified),11*,6,i,-1,3,-11,-5
CCc1nc(SCc2ccc(Br)cc2)n[nH]1,-3,-1,i,-6,-1,·,·
CCCN1C(=O)c2n[nH]c(C)c2C1c1ccc2c(c1)OCO2 (stereo unspecified),0,-2,·,-2,-6,·,·
O=C(/C=C/c1ccc([N+](=O)[O-])cc1)NC1CC2CCC1C2 (stereo unspecified),14*,1,i,10,5,7,5
CCOC(=O)CNC(=O)C1(NC(=O)CNC(=O)OCc2ccccc2)CCCC1,10*,1,·,3,7,-6,-6
SMILES,PLC-gamma1 inh,ADAM10 inh,Rce1 inhib,PLC-beta3 inh,ADAM17 inh,PLCg1 ctr,PLCb3 confirm
Cn1c(=O)c2c(C(=O)O)cc(-c3ccccc3)nc2n(Cc2ccccc2)c1=O,-48,-66,i,-79,-27,·,·
O=C(CSc1nnc(-c2ccccc2)n1-c1ccc(Cl)cc1)Nc1ccc(OCc2ccccc2)cc1,0,1,·,1,2,·,·
O=c1[nH]c(C2CCN(S(=O)(=O)Cc3ccccc3)CC2)nc2c1nnn2Cc1ccccc1,2,-1,i,-4,4,·,·
CCOc1ccc(CCNC(=O)C2CCCN(S(C)(=O)=O)C2)cc1OCC (stereo unspecified),3,7,i,13*,1,-1,-2
CC12C(=O)N(c3ccccc3C(=O)O)C(=O)C1C1C=CC2C1 (stereo unspecified),2,0,i,0,-4,·,·
CCOc1ccc(-c2cc(C(=O)NCc3cc(OC)cc(OC)c3)[nH]n2)c(C)c1,4,10,·,4,1,·,·
CCC(C)NCCCCOc1ccc(Cl)cc1C (stereo unspecified),12*,-2,i,4,3,7,3
Cc1ccc(C)c(N2CCN(S(=O)(=O)c3ccc4[nH]c(=O)ccc4c3)CC2)c1,-5,-7,i,-14,-2,·,·
Cc1ccc(NP(=O)(c2ccc(N(C)C)cc2NC(=O)c2cccs2)N2CCOCC2)cc1 (stereo unspecified),6,13,i,14*,4,-25,-26
CCOC(=O)Nc1cc(=O)c([N+](=O)[O-])c(N)[nH]1,4,4,·,13*,7,-3,3
CCOc1ccc(CCN2C(=O)C(=O)N([C@@H](Cc3ccccc3)CN3CCC[C@H]3CN3C(=O)C(=O)NC[C@@H]3Cc3ccccc3)C[C@@H]2Cc2ccc(O)cc2)cc1,5,6,·,5,1,·,·
C=CCC[C@@H](Cc1ccc(F)cc1)C(=O)OC[C@@H](Cc1c[nH]c2ccccc12)NC(=O)[C@H](CC=C)CC(=O)NCCO,5,16,·,11*,6,-9,-3
CCSC1=C(C#N)C(c2cccs2)C(C(=O)OC)=C(C)N1 (stereo unspecified),-17,-10,i,-26,-8,·,·
CC1(C(=O)NS(=O)(=O)c2ccccc2Cl)CCN1C(=O)Cc1ccccc1Cl (stereo unspecified),12*,-5,·,6,6,-3,0
c1ccc(Cc2noc(CN3CCN(CCOc4ccccc4)CC3)n2)cc1,2,3,i,0,1,·,·
CCc1cccc(NC(=O)CN(c2ccc(OC)cc2)S(=O)(=O)c2c(C)n[nH]c2C)c1,14*,5,i,11*,4,16*,13*
